Source: PubChem BioAssay (NCATS)
Results filed as inconclusive are left out. The source made the active and inactive calls. Calls follow the shape of the dose curve; as a rule, active = well fitted curve in the direction sought with a large enough effect; inconclusive = small, poorly fitted or top-dose-only effect, or another doubt; inactive = no such curve, though single readings can be large; an effect the other way counts as inactive or inconclusive.

Experiments:
[1] = target: Aldehyde dehydrogenase, mitochondrial (Homo sapiens) (UniProt P05091); assay: qHTS for Inhibitors of the Aldehyde Dehydrogenase Family (ALDH2) Primary screen (AID 2061308); also: nearly all actives have a fitted effect of over 55% in size; also: potency is read from the fitted curve at half-maximal effect
[2] = target: Retinaldehyde dehydrogenase 3 (Homo sapiens) (UniProt P47895); assay: qHTS for Inhibitors of the Aldehyde Dehydrogenase Family (ALDH1A3) Validation screen (AID 2061312); also: % is scaled to controls: 0 for no effect and ±100 for the full control effect; nearly all actives have a fitted effect of over 45% in size
[3] = target: Retinaldehyde dehydrogenase 3 (Homo sapiens) (UniProt P47895); assay: qHTS for Inhibitors of the Aldehyde Dehydrogenase Family (ALDH1A3) Primary screen (AID 2061315);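 also: plate controls were DMSO vehicle for no effect and reference inhibitor for full effect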
[4] = BET inhibitor-based combinations targeting novel dependencies in MECOM-rearranged (r) AML: SET-2 cell line (AID 2202231); details: SET-2 AML cells viability, CellTiter-Glo luminescence, 48 h; viability: active compounds read low, concentration not given here; also: nearly all actives have a fitted effect of over 35% in size; also: potency is read from the fitted curve at half-maximal effect;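 as to viability: plate controls were DMSO treated cells for no effect and wells without cells for full effect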
Method in brief: (§1)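 A 48 hr incubation preceded viability reading by CellTiter-Glo, with 15 min room-temperature development. Dose series had 11 points; normalization used DMSO and empty wells; AUC was computed and mean-centered per line as Z-AUC.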

[5] = BET inhibitor-based combinations targeting novel dependencies in MECOM-rearranged (r) AML: UCSD-AML1 cell line (AID 2202235); also: nearly all actives have a fitted effect of over 40% in size; also: potency is read from the fitted curve at half-maximal effect
Method in brief: (§2)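 Each compound is tested in an 11-point concentration series against 500 seeded cells/well for 48 hr. The luminescent viability signal is normalized to DMSO and blank wells, then reduced to AUC and a cell-line-centred Z-AUC.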

[6] = BET inhibitor-based combinations targeting novel dependencies in MECOM-rearranged (r) AML: AML-194 cell line (AID 2202237; also: nearly all actives have a fitted effect of over 40% in size; also: potency is read from the fitted curve at half-maximal effect)
Method in brief: as §1

[7] = BET inhibitor-based combinations targeting novel dependencies in MECOM-rearranged (r) AML: OCI-AML3 cell line (AID 2202232); details: Potency: OCI-AML3 viability; also: potency is read from the fitted curve at half-maximal effect; nearly all actives have a fitted effect of over 35% in size
Method in brief: as §1

[8] = BET inhibitor-based combinations targeting novel dependencies in MECOM-rearranged (r) AML: MV-4-11 cell line (AID 2202233); also: nearly all actives have a fitted effect of over 45% in size; also: potency is read from the fitted curve at half-maximal effect
Method in brief: as §2

[9] = BET inhibitor-based combinations targeting novel dependencies in MECOM-rearranged (r) AML: HNT-34 cell line (AID 2202234); also: potency is read from the fitted curve at half-maximal effect; nearly all actives have a fitted effect of over 35% in size
Method in brief: as §2

[10] = BET inhibitor-based combinations targeting novel dependencies in MECOM-rearranged (r) AML: AML-191 cell line (AID 2202236; also: potency is read from the fitted curve at half-maximal effect; nearly all actives have a fitted effect of over 35% in size)
Method in brief: as §1

[11] = target: Retinal dehydrogenase 2 (Homo sapiens) (UniProt O94788); assay: qHTS for Inhibitors of the Aldehyde Dehydrogenase Family (ALDH1A2) Confirmation screens (AID 2061314); also: nearly all actives have a fitted effect of over 65% in size; also: potency is read from the fitted curve at half-maximal effect
[12] = target: Aldehyde dehydrogenase 1A1 (Homo sapiens) (UniProt P00352); assay: qHTS for Inhibitors of the Aldehyde Dehydrogenase Family (ALDH1A1) Confirmatory screens (AID 2061316); also: potency is read from the fitted curve at half-maximal effect; nearly all actives have a fitted effect of over 65% in size

Cc1cnc(-c2ccccc2C(C)C)nc1NCc1ccc(-n2ccnn2)cc1
inactive: Potency [1] | Potency [2] | Potency [3] | viability [4] 86.2% | Potency [5] | Potency [6]

CCCc1cc(C)[nH]c(=O)c1CNC(=O)c1cc(-c2ccc(N3CCN(C(C)C)CC3)nc2)cc2c1cnn2C(C)C
active: Potency [7] 18.6 µM | Potency [8] 16.6 µM | Potency [9] 20.9 µM | Potency [5] 16.6 µM | Potency [6] 14.8 µM
inactive: Potency [1] | Potency [2] | Potency [3] | viability [4] 110%

O=C(c1ccc(F)c(F)c1Nc1ccc(I)cc1F)N1CC(O)([C@@H]2CCCCN2)C1
active: Potency [9] 0.742 µM | Potency [5] 0.296 µM | Potency [10] 8.33 µM | Potency [6] 7.42 µM
inactive: Potency [1] | Potency [2] | Potency [3]

Cc1ccc(-c2ccc(=O)n(CC(=O)N(C)C(C)c3ccco3)c2)cc1 (stereo not given)
active: Potency [11] 2.01 µM
inactive: Potency [1] | Potency [3]

COc1ccc(C(=O)CC2(O)C(=O)Nc3c(Cl)ccc(Cl)c32)cc1 (stereo not given)
active: Potency [4] 0.934 µM | Potency [10] 1.05 µM | Potency [6] 1.86 µM
inactive: Potency [1] | Potency [2] | Potency [3] | Potency [8]

CC(=O)Nc1ccc(-c2csc(N3CCC(C(N)=O)CC3)n2)cc1
active: Potency [11] 22.5 µM
inactive: Potency [1] | Potency [3]

CCOC(=O)[C@@H](N)Cc1ccc(-c2cc(O[C@H](c3ccc(Cl)cc3-n3ccc(C)n3)C(F)(F)F)nc(N)n2)cc1
inactive: Potency [1] | Potency [2] | Potency [3] | Potency [5]
active: Potency [4] 26.3 µM | Potency [7] 11.8 µM | Potency [8] 9.34 µM | Potency [10] 23.5 µM | Potency [6] 26.3 µM

c1nc(NCC2CCCOC2)c2cc(-c3ccc4c(c3)OCO4)ccc2n1 (stereo not given)
inactive: Potency [1] | Potency [3]
active: Potency [11] 11.3 µM

c1ccc(Cn2c(-c3ccc(OCC(C4CCNCC4)n4c(-c5ccccc5)nc5ccccc54)cc3)nc3ccccc32)cc1 (stereo not given)
inactive: Potency [1] | Potency [2] | Potency [3]
active: Potency [7] 23.5 µM | Potency [8] 8.33 µM | Potency [9] 18.6 µM | Potency [5] 26.3 µM | Potency [6] 23.5 µM

C=C(c1ccc(C(=O)O)cc1)c1cc2c(cc1C)C(C)(C)CCC2(C)C
active: Potency [8] 0.148 µM
inactive: Potency [1] | Potency [2] | Potency [3] | viability [4] 115% | Potency [6]

Cc1ccc(S(=O)(=O)c2ncccc2[N+](=O)[O-])cc1
active: Potency [1] 6.31 µM | Potency [11] 0.449 µM

COc1ccc(C2=Nn3c(nnc3-c3ccc(OC)cc3OC)SC2)cc1
inactive: Potency [1] | Potency [11] | Potency [3]

CON(C)C(=O)N1N=C(c2cc(F)ccc2F)S[C@@]1(CCCN)c1ccccc1
active: Potency [4] 0.0295 µM | Potency [7] 0.0093 µM | Potency [8] 0.0118 µM | Potency [5] 0.0105 µM | Potency [10] 0.0132 µM
inactive: Potency [1] | Potency [2] | Potency [3]

CC(=O)Nc1ncc(S(=O)(=O)Nc2cnccc2C(=O)Nc2nc(-c3ccccc3)cs2)s1
active: Potency [11] 10.1 µM | Potency [12] 20.1 µM
inactive: Potency [1] | Potency [3]

Cc1cc(-c2nnc3n2CCCCC3)c(C)n1-c1ccc([N+](=O)[O-])cc1
inactive: Potency [1] | Potency [3]
active: Potency [11] 22.5 µM | Potency [12] 10.1 µM

CS(=O)(=O)N1CCN(c2nc(-c3ccc(Br)cc3)cs2)CC1
inactive: Potency [1] | Potency [11] | Potency [3]

N#Cc1c(-c2ccc(Cl)cc2)no[n+]1[O-]
inactive: Potency [3]
active: Potency [1] 7.94 µM | Potency [11] 10.1 µM

COCCOC(=O)C1=C(C)NC2=C(C(=O)CC(c3ccccc3OC)C2)C1c1cccc(O)c1 (stereo not given)
active: Potency [4] 16.6 µM | Potency [8] 5.25 µM | Potency [10] 14.8 µM
inactive: Potency [1] | Potency [2] | Potency [3]

c1nc(NCC2CCCCO2)c2cc(-c3ccc4c(c3)OCO4)ccc2n1 (stereo not given)
inactive: Potency [1] | Potency [3]
active: Potency [11] 22.5 µM | Potency [12] 12.7 µM

OCCNC1CCCc2c1[nH]c1ccc(-c3ccccc3)cc21 (stereo not given)
inactive: Potency [1] | Potency [2] | Potency [3]
active: Potency [4] 11.8 µM | Potency [7] 16.6 µM | Potency [8] 11.8 µM | Potency [9] 14.8 µM | Potency [10] 16.6 µM | Potency [6] 13.2 µM

Cc1[nH]c2ccccc2c1CCNCc1ccc(/C=C/C(=O)NO)cc1
active: Potency [4] 0.0833 µM | Potency [8] 0.0525 µM | Potency [9] 0.0934 µM | Potency [5] 0.0934 µM | Potency [10] 0.0833 µM | Potency [6] 0.105 µM
inactive: Potency [1] | Potency [2]
